The campaign covered roughly 340,000 compounds. About 1,300 (0.38%) were called active.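 Rule for the calls: active = maximum activity change below -70%; inconclusive = maximum activity change between -70% and -50%; inactive = maximum activity change above -50%.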 What follows is part of a selection rich in actives, with near analogues and random picks from the rest.
What follows are molecules tested against Voltage-gated inwardly rectifying potassium channel KCNH2 (Homo sapiens) (UniProt Q12809) (assay: qHTS for Inhibitors of KCHN2 3.1: Wildtype qHTS). Settings: U2OS, BacMam KCNH2, thallium flux FluxOr; at 1.84 µM; active compounds read low.
Chain of Voltage-gated inwardly rectifying potassium channel KCNH2 (Homo sapiens) (Q12809 whole entry, looked up, canonical isoform): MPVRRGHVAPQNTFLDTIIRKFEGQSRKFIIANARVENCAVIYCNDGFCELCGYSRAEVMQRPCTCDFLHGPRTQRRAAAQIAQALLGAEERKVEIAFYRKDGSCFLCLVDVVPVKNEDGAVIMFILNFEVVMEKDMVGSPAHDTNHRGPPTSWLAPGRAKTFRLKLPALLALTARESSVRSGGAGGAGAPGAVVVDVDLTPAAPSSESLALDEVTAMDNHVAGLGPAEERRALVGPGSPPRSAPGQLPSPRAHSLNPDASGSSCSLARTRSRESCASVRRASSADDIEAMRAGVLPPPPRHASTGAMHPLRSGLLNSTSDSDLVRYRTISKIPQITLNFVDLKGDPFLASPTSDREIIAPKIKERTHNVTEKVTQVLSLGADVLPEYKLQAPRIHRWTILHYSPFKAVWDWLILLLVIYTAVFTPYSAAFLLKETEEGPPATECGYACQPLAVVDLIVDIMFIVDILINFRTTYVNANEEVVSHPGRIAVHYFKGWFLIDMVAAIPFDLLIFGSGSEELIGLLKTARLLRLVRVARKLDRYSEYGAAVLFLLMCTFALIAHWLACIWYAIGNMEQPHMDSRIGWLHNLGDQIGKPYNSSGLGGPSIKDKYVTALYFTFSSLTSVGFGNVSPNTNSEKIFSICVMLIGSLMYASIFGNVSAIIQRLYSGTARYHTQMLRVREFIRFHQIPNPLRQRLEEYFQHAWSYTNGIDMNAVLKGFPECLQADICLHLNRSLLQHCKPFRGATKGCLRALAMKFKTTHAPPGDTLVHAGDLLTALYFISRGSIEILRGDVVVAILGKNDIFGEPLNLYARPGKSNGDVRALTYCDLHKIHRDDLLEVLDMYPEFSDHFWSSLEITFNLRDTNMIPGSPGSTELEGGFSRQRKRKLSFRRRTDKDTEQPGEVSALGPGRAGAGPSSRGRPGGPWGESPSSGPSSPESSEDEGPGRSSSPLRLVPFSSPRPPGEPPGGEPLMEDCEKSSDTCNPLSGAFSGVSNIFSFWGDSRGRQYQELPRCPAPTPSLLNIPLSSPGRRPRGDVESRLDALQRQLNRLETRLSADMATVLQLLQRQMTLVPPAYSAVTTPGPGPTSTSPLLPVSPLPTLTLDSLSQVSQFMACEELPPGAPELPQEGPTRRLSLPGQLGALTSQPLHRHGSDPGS
Description: Many antipsychotic drugs that inhibit the neurotransmitter dopamine also bind to hERG1 channel which might help explain their antipsychotic activity but also produces cardiac side effects. The discovery of the novel KCNH2 3.1 isoform offers a potential new target for the development of antipsychotic drugs without cardiac side effects. This proposal will use a high throughput thallium flux assay developed for KCNH2 to screen compounds that modulate the activity of KCNH2 3.1. The wild type KCNH2 channel will also be screened in parallel to help define the selective modulators of this KCNH2 3.1 potassium channel. The resulting compounds will be validated in electrophysiology experiments. The availability of animal models will allow future testing in vivo for effects on memory and other aspects of animal physiology linked with psychosis. NIH Chemical Genomics Center [NCGC] NIH Molecular Libraries Probe Centers Network [MLPCN] MLPCN Grant: MH096539 Assay Submitter (PI): James Barrow, Johns Hopkins University, Lieber Institute for Brain Development
U2OS cells were resuspended in cell media containing 10% fetal calf serum (FCS) at a concentration of 2 million cells / mL. The solution was treated with the Wild-type virus at 2.03 x 10^8 / mL and allowed to incubate at room temperature in the dark. After 4 hours of incubation, DMEM + 10% fetal bovine serum (FBS) was added to the cell solution. Three microliter was then dispensed into a 1536 tissue culture treated black assay plates which were incubated overnight at 37 C. Two microliter of loading buffer (HBSS + HEPES + Red40 dye quencher + FluxOr dye) was added and the assay plates were incubated for 45 min at room temperature in the dark. […] A stimulation buffer was added to the plate and the second kinetic read (2 min) was obtained. The rate constant was calculated from the kinetic reads and normalized to the positive and negative DMSO controls.
`Cc1ccc(NC(=O)COC(=O)CN2CCSC2=O)cc1F` was tested, and the activity change was -2.67% (inactive). For `O=C(NCCc1ccccc1)/C(=C\c1ccc([N+](=O)[O-])cc1)NC(=O)c1ccccc1`, the activity change was 23.3% (inactive). With `CC1(C)CC(=O)C=C(c2ccccc2CO)C1=O` the activity change was 2.31% (inactive). `CCn1c(C)nc2c1C(=O)c1ccccc1C2=O` was tested, and the activity change was -229% (active). In the case of `C[C@H]1CN([C@@H](C)CO)S(=O)(=O)c2ccc(Br)cc2O[C@H]1CN(C)C(=O)c1cnccn1`, the activity change is reported as 2.27% (inactive). For `Cc1ccc(S(=O)(=O)N(C)C)cc1NC(=O)COC(=O)/C=C/c1cccs1`, the activity change was -3.39% (inactive). With `Cc1cc(NC(=O)c2ccco2)c(=O)n(Cc2c(F)cccc2Cl)c1` the activity change was -11.4% (inactive). In the case of `c1ccc(Cn2nnc3c(NCC4CC4)ncnc32)cc1`, the activity change is reported as -10.7% (inactive). For `C[C@H]1CN([C@@H](C)CO)C(=O)CCCn2cc(nn2)CO[C@@H]1CN(C)S(=O)(=O)c1cccc(C#N)c1`, the activity change was -15.1% (inactive). `CCN1CCCC1Cn1cnc2c([nH]c3cc(OC)ccc32)c1=O` (stereo not given) was tested, and the activity change was 0.665% (inactive). With `COc1ccc(-c2ccc(CN3C(C(C)C)C(=O)N(Cc4cn(CC5CCCCC5)nn4)CCS3(=O)=O)cc2)cn1` (stereo not given) the activity change was 6.66% (inactive). With `O=C1CC[C@H](O)CCN1[C@H](CSc1ccc(Br)cc1)Cc1ccccc1` the activity change was 0.842% (inactive). With `O=C(O)c1c(NC(=O)N2CCCC2)sc2c1CCCC2` the activity change was 0.0561% (inactive). In the case of `COc1ccc(-n2nnnc2CNC(=O)c2ccc3ccccc3c2)cc1`, the activity change is reported as -0.166% (inactive). `COc1ccc(C(=O)NC2CC2)cc1OC1CCN(Cc2ccc(SC)cc2)CC1` was tested, and the activity change was -117% (active). For `CCOc1ccc(C2c3[nH]c4ccccc4c3CCN2Cc2cn(CC)nc2C)cc1` (stereo not given), the activity change was 23.4% (inactive). For `O=C(CCN1CCN(C/C=C/c2ccccc2)CC1)Nc1ccccc1Cl`, the activity change was -76.7% (active). With `O=C(/C=C/c1ccc(Cl)cc1)N1CCN(c2ccccc2[N+](=O)[O-])CC1` the activity change was -71.4% (active). `O=C(Nc1ccc(Br)cc1)C1CCC(=O)N1Cc1ccccc1Cl` (stereo not given) was tested, and the activity change was -94.2% (active). `COc1ccc(NC(=O)C[C@H]2C(=O)N(CCc3ccccc3)C[C@@H]2C)cc1` was tested, and the activity change was -25.6% (inactive). `Cc1ccc(-c2ccc(C3=CC(=O)CC(C)(C)C3=O)cc2)cc1` was tested, and the activity change was -2.66% (inactive). For `Nc1cc(C(=O)N2CCN(c3ccccc3Cl)CC2)ccc1N1CC2CC(C1)c1cccc(=O)n1C2` (stereo not given), the activity change was 6.37% (inactive). With `COc1cccc(CNC(=O)CCC2CCCN(Cc3ccc(OC(F)F)cc3)C2)c1` (stereo not given) the activity change was -23.2% (inactive). `Cc1cccc(C(=O)C(O)(c2ccccc2)C2CCCCC2=O)c1` (stereo not given) was tested, and the activity change was 8.63% (inactive). For `COc1ccc(OC)c(CN2CCN(C(=O)CNC(=O)c3cc(C)cc(C)c3)CC2)c1`, the activity change was -138% (active). For `COc1ccc(OC)c(C(=O)NC2CCCc3c2cnn3-c2cc(C)cc(C)c2)c1` (stereo not given), the activity change was -0.114% (inactive). For `O=C(c1ccc(CS(=O)Cc2ccccc2Cl)o1)N1CCN(c2ccccc2)CC1` (stereo not given), the activity change was 7.11% (inactive). `Cc1ccc(NC(=O)CSc2nnc(-c3cnccn3)n2Cc2ccco2)cc1C` was tested, and the activity change was 8.19% (inactive). In the case of `O=C(COc1ccc(Cl)cc1Cl)N/N=C/c1ccccn1`, the activity change is reported as -7.76% (inactive). For `COCCCNc1nc2c(-c3cccc(C(F)(F)F)c3)nnn2c2ccccc12`, the activity change was -4.14% (inactive). In the case of `COc1cccc(CC2(CO)CCCN(Cc3nc(-c4cccs4)oc3C)C2)c1` (stereo not given), the activity change is reported as -11.7% (inactive). For `COCCNC(=O)c1ccc(N2CCC3(CC2)OCCO3)c([N+](=O)[O-])c1`, the activity change was -4.71% (inactive). For `CSc1ncc(C(=O)NCCCc2ccccc2)c(C)n1`, the activity change was 11.2% (inactive). `COc1cc2[nH]c(=O)n(Cc3ccc(C(=O)NC4CCN(Cc5ccccc5)CC4)cc3)c(=O)c2cc1OC` was tested, and the activity change was -9.69% (inactive). With `CC1(C)Cc2cccc(OCC(N)=O)c2O1` the activity change was -15.1% (inactive). With `CCOC(=O)c1ccccc1CN1C(=O)c2ccccc2S1(=O)=O` the activity change was -3.26% (inactive). With `O=C(NCCN1CCOCC1)c1ccc2c(c1)N(Cc1cccc(Cl)c1)C(=O)c1ccccc1S2(=O)=O` the activity change was 2.54% (inactive). In the case of `O=C1c2ccccc2C(O)N1Cc1ccccc1Cl` (stereo not given), the activity change is reported as 23.3% (inactive). In the case of `O=C(CSc1nnc(-c2cnccn2)n1Cc1ccco1)c1ccc(Cl)c(Cl)c1`, the activity change is reported as -187% (active). `Cc1ccc(C(C)C)cc1OCC(=O)Nc1ccccc1N1CCCC1` was tested, and the activity change was -18.3% (inactive). For `COCCCNc1nc2c(-c3cccc(C)c3)nnn2c2ccc(Cl)cc12`, the activity change was -86% (active). For `CCN(CC)CCN(C(=O)c1ccc2c(c1)CCCC2)c1nc2c(OC)cccc2s1`, the activity change was -10.1% (inactive). With `OC(COc1ccc(CN2CCSCC2)cc1)CN1CCCCC1` (stereo not given) the activity change was -2.59% (inactive). With `CC(C)c1cc(C(=O)NC2CCCCCC2)c2ccccc2n1` the activity change was 1.65% (inactive). For `COc1ccc(F)c(-c2nc(CN3CCC(c4ccccc4)CC3)c(C)o2)c1`, the activity change was 21% (inactive). With `N#CC1(Nc2ccc3c4c(cccc24)CC3)CCCCC1` the activity change was -12.6% (inactive). With `O=S(=O)([N-]c1nc2ccccc2nc1-[n+]1ccc(Cc2ccccc2)cc1)c1ccc(Br)s1` the activity change was 8.23% (inactive). `C/C(COc1ccccc1)=N\NC(=O)c1nnn(-c2nonc2N)c1-c1ccc(C)cc1` was tested, and the activity change was 4.6% (inactive). In the case of `Cc1ccc2sc(N(CCN(C)C)C(=O)/C=C/c3cccs3)nc2c1C`, the activity change is reported as -101% (active). `COc1cccc(NC(=O)N2CCC(NC(=O)C(Cc3cccc(C)c3)NC(C)=O)CC2)c1` (stereo not given) was tested, and the activity change was -205% (active). `CCc1ccccc1NC(=O)CN1CCN(C(=O)c2cc(C3CC3)nn2-c2ccccc2)CC1` was tested, and the activity change was 4.86% (inactive). With `CCc1ccc(NC(=O)CN2CCC(C(=O)c3ccc(OC)cc3)CC2)cc1` the activity change was 1.48% (inactive). In the case of `CC(C)N=C1CCCC1C(=S)SSC(=S)C1CCCC1=NC(C)C` (stereo not given), the activity change is reported as -26.8% (inactive). For `CN(C)C1=NC[C@H](Cc2ccccc2)N1CCc1ccc(F)cc1`, the activity change was -88.4% (active). For `C/C=C(\C)C(=O)NCCN1C2=NC[C@H](Cc3ccc(O)cc3)N2C[C@@H]1Cc1ccc(OC)cc1`, the activity change was -2.93% (inactive). In the case of `O=C(CSc1nnc(-c2cccnc2)n1Cc1ccco1)c1ccc(Cl)c(Cl)c1`, the activity change is reported as 1.21% (inactive). For `CC(OC(=O)c1cccnc1Cl)C(=O)NC1CCCCC1` (stereo not given), the activity change was 10.4% (inactive). In the case of `Cc1ccc(OCC(=O)Nc2ccccc2C(=O)NC2CC2)cc1`, the activity change is reported as 36.5% (inactive). `O=C(COc1ccc(Br)cc1)OCC(=O)c1ccc[nH]1` was tested, and the activity change was -10.8% (inactive). With `CCC(=O)N1CCN(c2ccccc2NC(=O)COc2cccc(C)c2C)CC1` the activity change was -214% (active).

From PubChem BioAssay AID720551 (National Center for Advancing Translational Sciences (NCATS), 2013)
% is set by controls: 0 for no effect and ±100 for the full control effect.
